In all, about 300,000 compounds went through this assay and about 4,000 (1.3%) were called active. The full list was thinned out, with actives kept by preference. Values without a mark were called inactive.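 How the source made its calls: active means mean replicate score, as percent of positive control median, at least 50; inconclusive means mean below 50 but one replicate at or above 50; inactive means mean and every replicate below 50.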
assay: S. pyogenes SKKanGAS growth inhibitors in kanamycin, primary screen, streptokinase expression inhibitor project, SKKanGAS strain, BacTiter-Glo luminescence (AID 1662); conditions: 6 h, at 7.5 µM, hits give high values;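 further: strain carries kanamycin resistance gene driven by streptokinase promoter and grows in 40 µg/ml kanamycin; loss of luminescence reflects streptokinase promoter inhibition or plain growth inhibition; 0% = median of DMSO wells and 100% = positive control at its reference dose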

Compound	inhibition
Cc1ccc(-n2ncc3c2CC(C)(C)CC3NC(=O)Cc2c(C)noc2C)cc1 (stereo not drawn)	-4.1%
CCCCCCc1ccc(O)cc1O	9.42%
O=C(/C=C/c1ccc(Cl)cc1)NCCCn1ccnc1	-2.11%
O=C(c1cccs1)N(Cc1cc2ccccc2[nH]c1=O)CC1CCCO1 (stereo not drawn)	-2.88%
CCn1cc(C(=O)NCCO)c(=O)c2cc(F)c(N3CCN(C)CC3)cc21	1.21%
COc1ccc(C(CNC(=O)c2ccc(S(=O)(=O)Nc3ccccc3C)cc2)N2CCOCC2)cc1 (stereo not drawn)	-13.5%
CC(C)N1CCC(=NNc2ccc([N+](=O)[O-])cc2S(=O)(=O)N2CCOCC2)CC1	17.1%
Cc1cccc(C(=O)Nc2ccccc2-c2nnn(CC(=O)Nc3ccc4c(c3)OCCO4)n2)c1	59.1% (active)
FC(F)(F)c1cccc(-c2cc3ccccc3nc2N2CCCC2)c1	51.7% (active)
O=C(Nc1ccccc1F)c1ccccc1-c1ccc(C(F)(F)F)cc1	-10.9%
O=c1cc(C(F)(F)F)[nH]c(=O)n1C1CCCCC1	11.3%
O=C(COC(=O)CNS(=O)(=O)c1ccc(F)c(F)c1F)NC1CCCC1	2.52%
CCC(=C/c1sc2ccc3ccccc3c2[n+]1C)/C=C1\Sc2ccc3ccccc3c2N1C	69.5% (active)
CN(C)c1ccc(-n2cccc2/C=N/n2cnnc2)cc1	0.00128%
O=C(CCNC(=O)c1ccc(Br)cc1)NCCCc1ccccc1	-14.7%
Cc1ccc(C(=O)Nc2nnc(C3=COCCO3)o2)cc1C	85.9% (active)
O=C(COC(=O)CSc1nnc(-c2ccc(Cl)cc2)o1)Nc1cc(Cl)cc(Cl)c1	3.37%
CCOCCCNC(=S)N1CCC(NC(=O)C2CCCCC2)CC1	-0.571%
CCn1c(N)c(Br)c(=O)[nH]c1=O	0.526%
CCOC(=O)C1=C(C)N=C2c3ccccc3C(=O)C2C1c1ccc(Br)cc1 (stereo not drawn)	38.8%
CCOC(=O)CSc1nnc(NC(=O)C2CC(=O)N(c3ccc(F)cc3)C2)s1 (stereo not drawn)	39.8%
N/C(=N/O)c1cccn1Cc1ccccc1[N+](=O)[O-]	0.341%
Cc1cccc([C@@H]2[C@@H]3C(=O)N(Cc4ccccc4)C(=O)[C@@H]3[C@]3(Cc4ccc(Cl)cc4)C(=O)N(c4cccc(Cl)c4)C(=O)N23)c1	-2.38%
CSCCNC(=O)c1ccc2nc(Cc3ccccc3F)oc2c1	2.77%

Compound	inhibition
C/C(=N\NC(=S)NC(C)C)c1ccc(C(C)(C)C)cc1	15.9%
O=C(Nc1cccc(Cl)c1)Nc1nnc(-c2ccccc2)o1	5.48%
O=C(Nc1nnc(-c2ccc(Cl)cc2)o1)c1ccccc1Br	93.9% (active)
Cc1ccc(C(=O)NNC(=O)C(C)Oc2ccc3ccccc3c2)o1 (stereo not drawn)	-4.95%
COc1ccc(S(=O)(=O)N2CCCCC2)cc1NC(=O)C1CC(=O)N(c2ccc3c(c2)OCCO3)C1 (stereo not drawn)	14.5%
COc1ccc(-c2cn[nH]c2-c2ccc(OC)cc2)cc1	75.3% (active)
CCc1nc(NCCO)c(C#N)c2c1CCCC2	-3.02%
COCCSc1nnc(NC(=O)CCS(=O)(=O)Cc2ccccc2)s1	-1.08%
O=[N+]([O-])c1cc(Br)c(O)c(/C=N/Nc2nc3ccccc3s2)c1	92% (active)
Cc1cccc(NC(=S)Nc2ccc(Cl)c(Cl)c2)c1	82% (active)
CS(=O)(=O)N1CCN(CC(=O)NC2CCCC2)CC1	-2.39%
Cc1ccc(S(=O)(=O)c2c(COC(=O)c3cccc(Cl)c3)c(-c3ccccc3)nn2C)cc1	-28.6%
CCOC(=O)c1ccccc1NS(=O)(=O)c1c(C)nc2sccn2c1=O	-2.29%
Cc1noc(NS(=O)(=O)c2ccc(NC(=O)c3oc4ccc(F)cc4c3C)cc2)c1C	25.3%
O=S(=O)(Nc1ccc(-c2ccc(N3CCOCC3)nn2)cc1)c1cc(Cl)ccc1Cl	18.8%
Clc1cccc(N=C2NN=C(c3ccc4c(c3)OCCO4)CS2)c1	21.6%
CN(c1ccccc1)S(=O)(=O)c1ccc(Cl)c(C(=O)NCCc2c[nH]c3ccccc23)c1	4.79%
COc1cccc(NS(=O)(=O)c2ccc(-c3coc(C)n3)cc2)c1	2.27%
Cc1cccc(-n2c(SCC(N)=O)nc3c(c2=O)C2(CCCCC2)Cc2ccccc2-3)c1	13.1%
O=C(Nc1cccc(-c2nc3ccccc3[nH]2)c1)c1ccc(C(=O)Nc2cccc(-c3nc4ccccc4[nH]3)c2)cc1	64% (active)
C=CCNC(=S)NNC(=O)c1cc(Cl)ccc1OC	3.23%
Cc1cc(C(=O)OCC(=O)NCc2ccco2)c(C)n1-c1ccccc1	2.24%
COC(=O)c1cc(-c2cccs2)nc2ccccc12	-7.36%
CC(=O)N(CN1C(=O)C2C3C=CC(C3)C2C1=O)c1cccc(Cl)c1 (stereo not drawn)	-0.219%

Compound	inhibition
CN(C)CCNc1ccc(-c2n[nH]c(=O)c3ccccc23)cc1[N+](=O)[O-]	-10.2%
COc1ccc2[nH]c(=O)c(CNc3ccc(C)c(C)c3)cc2c1	26.7%
c1ccc(-c2cc(N3CCCCC3)c3ccccc3n2)cc1	13.6%
Oc1cccc2ccc(/C=C/c3ccc(Br)s3)nc12	77.1% (active)
Cc1ccc(OCCCCc2c(C)n[nH]c2C)cc1	87.2% (active)
Cc1ccc(CSc2nc(-c3ccccc3)c(C#N)c(=O)[nH]2)cc1	43.6%
O=C(OCc1ccc(-c2ccccc2)cc1)c1cccc(O)c1	54.9% (active)
CCOc1ccc(C(=O)Nc2c3c(nn2-c2ccccc2)CS(=O)(=O)C3)cc1	1.84%
COc1cccc(N2CC(NS(=O)(=O)c3ccc(Cl)cc3)CC2=O)c1 (stereo not drawn)	3.83%
Cc1ccc(S(=O)(=O)N2CC(C)N(S(C)(=O)=O)C2)cc1 (stereo not drawn)	-4.98%
O=C1/C(=C\c2ccccc2Cl)SC(=S)N1CCC(=O)N1CCCc2ccccc21	-4.28%
CC(C)(C)NC(=O)C(=O)NN=C1CCCCCCC1	-3.09%
Cc1c(Cl)c([N+](=O)[O-])nn1CCCC(=O)Nc1cc(Cl)ccc1Cl	-2.88%
Cc1ccc(C(=O)NC(=S)Nc2ccccc2C)cc1	-6.14%
C/C(=N\NC(=O)c1ccoc1C)c1ccccc1O	4.94%
COc1ccc(CCNC(=O)COC(=O)Cc2cc(OC)c(OC)c(OC)c2)cc1	1.27%
COCCCNC(=O)CSc1nc2ccc(N3CCOCC3)cc2c(=O)n1CCc1ccccc1	34.6%
O=C(Cc1csc(Nc2nc(=S)[nH]c3ccccc23)n1)NCCCN1CCN(c2cccc(Cl)c2)CC1	67.8% (active)
O=C(N/N=C/c1ccc([N+](=O)[O-])o1)c1cccc(S(=O)(=O)N2CCOCC2)c1	5.79%
O=C(Nc1nnc(C2COc3ccccc3O2)o1)c1ccc(F)cc1 (stereo not drawn)	103% (active)
CCCCCCCCc1c(O)nc(-n2[nH]c(C)c(CCO)c2=O)[nH]c1=O	9.64%
CN1C(=O)C2(OCCCO2)c2cc(Cl)ccc21	-1.28%
COc1cccc(OC)c1C(=O)NC(=S)Nc1ccc(N2CCOCC2)c(Cl)c1	4.82%
CC(C)=N/N=C1/NC(=O)C(Cc2ccccc2)S1 (stereo not drawn)	0.633%

Compound	inhibition
COc1cc(/C=C2\CCCc3c2nc2ccccc2c3C(=O)O)cc(Cl)c1O	15.8%
O=C1c2ccccc2-c2ncnc3c(N4CCOCC4)cc(N4CCOCC4)c1c23	13.7%
CCCCCC(O)(CCN1CCCCC1)c1ccccc1 (stereo not drawn)	-0.734%
Cc1ccc(-c2nc3ccccc3[nH]2)cc1NC(=O)c1sc2ccccc2c1Cl	4.45%
CCOC(=O)c1cnc(-n2nc(C)cc2C)nc1Nc1cccc(C(C)=O)c1	35%
COc1ccc(/C=C/C(=O)c2ccc(NS(=O)(=O)c3ccc(C)cc3)cc2)cc1O	31.2%
CCN1CC(CN(C)Cc2nc(-c3ccc(Cl)cc3)no2)CC1=O (stereo not drawn)	1.31%
COc1ccc2c(c1)CC[C@@H]1[C@@H]2CC[C@]2(C)C(=O)CC[C@@H]12	-7.32%
COc1cccc(/C=N/Nc2ncc(C(F)(F)F)cc2Cl)c1O	95.9% (active)
Cc1ccc(-c2csc(NNC(=O)c3ccccc3)n2)cc1	55.1% (active)
CCOc1cc(/C=C(\C#N)c2nc(-c3cccs3)c(NC(C)=O)s2)ccc1O	109% (active)
Oc1ccc(/C=N/Nc2ccc(C(F)(F)F)cn2)cc1O	-9.78%
Cc1cc(N2C(=O)C(O)=C(C(=O)c3ccc(C)o3)C2c2ccc(OCc3ccccc3)cc2)no1 (stereo not drawn)	106% (active)
CCc1nc2ccc(C(=O)N3CCN(c4cccc(Cl)c4)CC3)cc2nc1CC	7.12%
Cc1cccc([C@@H]2[C@@H]3C(=O)N(C)C(=O)[C@@H]3[C@@H]3C(=O)Nc4ccccc4C(=O)N23)c1	1.01%
Cc1cc(C)cc(C(=O)NC2C(=O)N3C(C(=O)O)=C(CSc4nnc(C)s4)CSC23)c1 (stereo not drawn)	96.4% (active)
CC[N+]1(CC)CC2=Cc3ccccc3CC2C1 (stereo not drawn)	5.88%
O=C(c1ccc(Cl)cc1)c1cnc(Nc2ccccc2)s1	3.38%
O=C1NC(=Nc2ccc(Cl)cc2)SC1Cc1cccc(Cl)c1Cl (stereo not drawn)	61.1% (active)
CCOC(=O)CC(NC(=O)C1c2ccccc2Oc2ccccc21)c1ccc(C)cc1 (stereo not drawn)	5.34%
Cc1nc2cc(C(F)(F)F)ccc2n1CCNc1nc(-c2cc(Cl)c(N)c(Cl)c2)cs1	34.8%

Source: PubChem BioAssay AID1662 (Broad Institute, 2009)
